About 580 (1.9%) of roughly 30,000 compounds were called active. No stated cut-off is given here; in the data, active means inhibition above about 43%; inactive means the rest. Many of the other results were omitted from the sample, so actives are more common in it than they were.

Sequence of Serine/threonine-protein kinase ULK1 (Homo sapiens) (O75385 whole entry, looked up): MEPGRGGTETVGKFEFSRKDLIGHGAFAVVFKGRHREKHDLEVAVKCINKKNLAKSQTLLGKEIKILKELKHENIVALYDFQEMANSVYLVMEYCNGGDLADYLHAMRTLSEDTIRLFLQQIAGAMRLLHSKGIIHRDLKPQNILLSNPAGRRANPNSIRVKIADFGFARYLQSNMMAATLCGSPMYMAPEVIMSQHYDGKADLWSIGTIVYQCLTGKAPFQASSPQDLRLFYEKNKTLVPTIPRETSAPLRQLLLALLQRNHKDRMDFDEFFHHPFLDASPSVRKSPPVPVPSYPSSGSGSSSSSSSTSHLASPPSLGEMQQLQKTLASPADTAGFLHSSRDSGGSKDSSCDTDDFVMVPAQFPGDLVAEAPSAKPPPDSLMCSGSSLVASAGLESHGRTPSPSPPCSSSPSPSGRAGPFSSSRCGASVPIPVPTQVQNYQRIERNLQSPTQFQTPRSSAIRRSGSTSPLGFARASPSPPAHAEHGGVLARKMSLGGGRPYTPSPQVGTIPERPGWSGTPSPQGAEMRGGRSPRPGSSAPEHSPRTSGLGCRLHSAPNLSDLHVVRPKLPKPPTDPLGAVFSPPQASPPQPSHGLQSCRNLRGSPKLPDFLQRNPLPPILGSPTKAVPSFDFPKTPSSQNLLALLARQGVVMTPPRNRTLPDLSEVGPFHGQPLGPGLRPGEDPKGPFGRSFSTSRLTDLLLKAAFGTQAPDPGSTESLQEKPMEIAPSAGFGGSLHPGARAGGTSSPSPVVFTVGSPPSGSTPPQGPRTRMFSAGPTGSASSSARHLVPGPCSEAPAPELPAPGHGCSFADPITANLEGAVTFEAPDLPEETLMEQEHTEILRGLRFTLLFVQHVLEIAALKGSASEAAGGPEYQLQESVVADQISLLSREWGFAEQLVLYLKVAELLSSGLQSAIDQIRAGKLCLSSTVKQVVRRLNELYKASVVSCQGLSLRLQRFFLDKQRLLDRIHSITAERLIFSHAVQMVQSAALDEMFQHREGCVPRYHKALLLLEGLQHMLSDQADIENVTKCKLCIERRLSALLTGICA

The assay addresses Serine/threonine-protein kinase ULK1 (Homo sapiens) (UniProt O75385). Kind of assay: ULK1 kinase inhibitors, primary screen, biochemical, AlphaScreen (AID 1259251).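 Further: 0% = median of compound wells and 100% = no enzyme.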 To be noted: AlphaScreen Atg13 phosphorylation by ULK1, luminescence; at 5.96 µM; active compounds read high. On the technique in general: Alpha assays give light when donor and acceptor beads are brought close together.
Consider `Cn1cc(-c2cc(Nc3ccc(N4CCOCC4)cn3)ncc2Cl)cn1`, for which the inhibition (in general, the drop in the measured response relative to a control, in per cent) is 53.2% (active).
Take `COc1cc2nc(-c3csc4ccccc34)nc(Nc3ccc(Oc4ccccc4)cc3)c2cc1OC`: the inhibition is -36.4% (inactive).
Then `COc1cc(CNC(=O)c2cnc3cc(-c4cn[nH]c4)ccn23)cc(OC)c1`, with -6.5% (inactive).
Then `O=C(Nc1ccccc1)c1ccc2nc(NCCN3CCOCC3)sc2c1`, with 2.47% (inactive); and `COc1cc(Nc2nc(Nc3cc(OC)c(OC)c(OC)c3)c3[nH]cnc3n2)cc(OC)c1OC`, with 16.2% (inactive); and `Cn1cc(-c2ccc3cnc(Nc4ccc(-n5cnc(N6CCOCC6)n5)cc4)nc3c2-c2cnn(C)c2)cn1`, with 51.5% (active).
With `O=C(NCCc1cccnc1)c1ccc2c(c1)CC(c1nc3ccc(-c4cn[nH]c4)cc3c(=O)[nH]1)CO2` (centres undefined), the inhibition is 1.53% (inactive).
In the case of `Nc1nc(NCc2cccnc2)nc2c1ncn2-c1ccsc1` it was 2.79% (inactive); in that of `COc1ccc(CCNc2cc(-c3csc4ccccc34)ncn2)cc1`, -12% (inactive).
Then `COc1cccc(Nc2nccc(-c3ccc4c(=O)n(C5CC5)c(C)nc4c3)n2)c1`, with 21.2% (inactive); and `CC[C@H]1OC(=O)[C@H](C)C(=O)[C@H](C)[C@@H](O[C@@H]2O[C@H](C)C[C@H](N(C)C)[C@H]2O)[C@](C)(OC)C[C@@H](C)C(=O)[C@H](C)[C@@H]2N(CCCCn3cnc(-c4cccnc4)c3)C(=O)OC21C` (some centres undefined), with -2.96% (inactive).
In the case of `O=C(NCc1nc2ccccc2[nH]1)c1cccc(-c2cccs2)c1` it was 1.37% (inactive); in that of `O=C(NCc1nc2ccccc2[nH]1)c1csc(Nc2cnccn2)n1`, 46.6% (active); in that of `CCOc1ccccc1C1/C(=C(\O)c2ccc(OC)cc2C)C(=O)C(=O)N1CCN(C)C` (centres undefined), -3.39% (inactive).
With `Cc1ncn(-c2ccc(Nc3nccc(-c4cc(C#N)cc(NC5CCN(C)CC5)c4)n3)cc2)n1`, the inhibition is 3.12% (inactive).
With `COc1cc(Nc2nc(NCc3cccc(C(F)(F)F)c3)c3[nH]cnc3n2)cc(OC)c1OC`, the inhibition was 47.7% (active).
In the case of `Cc1ncccc1-c1ncn(-c2ccc(Nc3nccc(-c4cc(F)cc(N5CCOCC5)c4)n3)cc2)n1` it was 5.38% (inactive).
For `Oc1c(Cl)cc(Cl)c(Cl)c1Cc1c(O)c(Cl)cc(Cl)c1Cl`, the inhibition is 75.9% (active).
For the compound `O=C(NC1CCN(Cc2ccccc2)CC1)c1ccc(-c2ccccc2)s1`, the inhibition is -15.1% (inactive).
Then `CC(=O)Nc1ccc(Nc2ncnc3nc(N4CCOCC4)[nH]c23)cc1`, with -7.72% (inactive); and `O=C(Nc1ccc2[nH]ncc2c1)[C@@H]1C[C@H](O)CN1C(=O)Cc1ccc(Br)cc1`, with 5.62% (inactive); and `CC(C)N(CCNC(=O)Cc1cn(-c2ccc(Nc3ccc(N4CCOCC4)cc3)nn2)c2ccccc12)C(C)C`, with 5.92% (inactive).
`COc1ccc(CCNc2nc(Nc3ncccn3)nc3c2ncn3CCN2CCCC2=O)cc1`: the inhibition was 27.6% (inactive).
In the case of `CC(=O)Nc1ccc(Nc2ncnc3c2nc(-c2cccc(N)c2)n3C(C)C)cc1` it was -4.82% (inactive).
For the compound `COc1ccc(CCNc2nc(-c3ccc(N4CCOCC4)nc3)ncc2C)cc1`, the inhibition was -5.93% (inactive).
Then `O=C(NCCCN1CCCC1=O)c1cnc(-c2ccccc2)s1`, with 0.58% (inactive).
In the case of `C[C@@H](CN)Oc1ncccc1C(=O)Nc1ccc2[nH]ncc2c1` it was 0.92% (inactive); in that of `O=C(Oc1ccc([N+](=O)[O-])cc1)c1ccc2c(c1)C(=O)N(c1ccc([N+](=O)[O-])cc1)C2=O`, 8.64% (inactive); in that of `COc1cccc(CNC(=O)Nc2ccc(-c3cn[nH]c3)cc2OC2CCNC2)c1` (centres undefined), 55.8% (active).
As for `CC(C)n1cnc2c(NCc3ccccc3)nc(NC3CCC(O)CC3)nc21` (centres undefined), the inhibition is 0.05% (inactive).
In the case of `CC(NC(=O)C(C(=O)c1ccccc1)n1ccccc1=O)c1ccccc1` (centres undefined) it was 1.21% (inactive); in that of `Cc1cc(NCc2cccc(C(F)(F)F)c2)nc(NC2CCC(O)CC2)n1` (centres undefined), -8.27% (inactive); in that of `COc1cccc(CN(CCN(C)C)C(=O)c2cn3cc(-c4ccnc(N)n4)ccc3n2)c1`, 0.96% (inactive).
Then `Nc1nc(NCc2ccccc2)cc(NCc2cccnc2)n1`, with -4.44% (inactive).
In the case of `CC(C)N(CCNc1ccnc(Nc2ncccn2)n1)C(C)C` it was -7.14% (inactive); in that of `COc1cccc(CN(CCN(C)C)C(=O)c2c3ccc(-c4cn[nH]c4)cc3nn2CC2CC2)c1`, -4.47% (inactive); in that of `O=C(NCc1cccc(Cl)c1)Nc1ccc(-c2cn[nH]c2)cc1`, 16% (inactive).
`CNC(=O)c1cc(F)ccc1Nc1cc(Nc2ccc3nc[nH]c3c2)ncc1C(F)(F)F`: the inhibition was 3.83% (inactive).
Then `O=C(NCc1cccnc1)c1ccnc(NCc2cccnc2)c1`, with 8.32% (inactive); and `Cc1cnc(-c2c(C)noc2C)nc1Nc1ccc(N2CCOCC2)cc1`, with -1.73% (inactive); and `COCCNc1cc(-c2ccc(F)cc2)nc(C)n1`, with 0.77% (inactive).
As to `CC(=O)NNC(=O)C(C)Oc1ccc(Cl)cc1Cl` (centres undefined), the inhibition is 3.12% (inactive).
As for `COc1cc(NC(=O)c2ccnc(-c3c(C)noc3C)c2)cc(OC)c1OC`, the inhibition was 3.86% (inactive).
Turning to `CN(C)c1cccc(Nc2nc(NCCO)c3[nH]cnc3n2)c1`, the inhibition is 15.6% (inactive).
Take `O=C1CCCN1CCCNc1nc(Nc2cnccn2)nc2nc[nH]c12`: the inhibition was -13.6% (inactive).
In the case of `c1cc(Nc2nc(Nc3ccc(N4CCOCC4)cc3)c3ncn(-c4ccsc4)c3n2)ccn1` it was 19.3% (inactive); in that of `c1ccc(CN2CCC(Nc3nc(NCCN4CCOCC4)c4ncn(C5CCCCC5)c4n3)CC2)cc1`, 7.74% (inactive).
In the case of `CCCNC(=O)c1ccc2nc(-c3c(C)nn(C)c3C)sc2c1` it was 1.04% (inactive); in that of `COc1ccc(-c2nc3ncnc(NCCc4ccc(O)cc4)c3[nH]2)cn1`, -9.33% (inactive).
In the case of `O=C(Nc1ccc(N2CCOCC2)cc1)c1cnc(Nc2ccc(-n3ccnc3)cc2)s1` it was 17.6% (inactive); in that of `c1cc2c(cc1CNc1nc(Nc3ccc(N4CCOCC4)cc3)c3ncn(C4CCCCC4)c3n1)OCO2`, 56.2% (active).
`O=C1CCCN1CCCNc1nc(-c2ccccc2)nc2nc[nH]c12`: the inhibition was 9.26% (inactive).
In the case of `COc1ccc(Cl)cc1NC(=O)COc1cccc2c1OC(C)(C)C2` it was -8.02% (inactive); in that of `COc1ccc(-n2cc(-c3ccccc3[N+](=O)[O-])cn2)cc1`, -17.3% (inactive).

(Values after PubChem BioAssay AID1259251 (The Scripps Research Institute Molecular Screening Center, 2017).)
